Sampled rows, rich in hits. Any-hit rate of the full collection: about 8.5%.
GoLoco inh red: RGS12 GoLoco-Gai1 interaction inhibition; P63096; Gai1:RGS12 GoLoco peptide FP, rhodamine, 10 min; Potency, µM (titrated, usually from 61.6 µM), actives largely listed as inhibitors; 230,000 compounds, 0.44% hits; AID 880; active means well fitted inhibition curve with a large enough effect, not every such curve was filed as active; inactive means no such curve, though single readings can be large or run the other way; further: nearly all actives have a fitted effect of over 30% in size
KDM4E inh: inhibitors of human JMJD2E histone demethylase. JMJD2E catalytic domain, FDH-coupled NADH fluorescence (FDH is formaldehyde dehydrogenase). 230,000 compounds, 1.6% hits. B2RXH2. Potency, µM (titrated, usually from 57.1 µM), hits mostly inhibitors; active means well fitted inhibition curve with a large enough effect, not every such curve was filed as active; inconclusive means small, poorly fitted or top-dose-only effect, or another doubt; inactive means no such curve, though single readings can be large or run the other way; further: nearly all actives have a fitted effect of over 50% in size
FBPA coupling cs: coupling enzyme interference in Giardia aldolase counter-screen | coupling enzyme system counterscreen, AmpLite Red fluorescence | activity change, negative = inhibition, % at 58.2 µM, hits read low | 290,000 compounds, 0.67% hits; in the data active means activity change below about -30%
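Final compound at 57.5 uM, incubated 10 min at RT with coupling enzyme reagent (glyceraldehyde-3-phosphate), then 20 min with substrate and AmpLite Red detection. Fluorescence read at 525/598 nm; tests interference with the coupling assay, not aldolase inhibition.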
ALDH1A1 inh: inhibitors of human aldehyde dehydrogenase 1A1; Purified ALDH1A1, NADH fluorescence, propionaldehyde substrate; P00352; 220,000 compounds, 7.3% hits; Potency, µM (series often up to 75.3 µM), usual class: inhibitors; active means well fitted inhibition curve with a large enough effect, not every such curve was filed as active; inconclusive means small, poorly fitted or top-dose-only effect, or another doubt; inactive means no such curve, though single readings can be large or run the other way
Target sequence (P00352 whole entry, looked up): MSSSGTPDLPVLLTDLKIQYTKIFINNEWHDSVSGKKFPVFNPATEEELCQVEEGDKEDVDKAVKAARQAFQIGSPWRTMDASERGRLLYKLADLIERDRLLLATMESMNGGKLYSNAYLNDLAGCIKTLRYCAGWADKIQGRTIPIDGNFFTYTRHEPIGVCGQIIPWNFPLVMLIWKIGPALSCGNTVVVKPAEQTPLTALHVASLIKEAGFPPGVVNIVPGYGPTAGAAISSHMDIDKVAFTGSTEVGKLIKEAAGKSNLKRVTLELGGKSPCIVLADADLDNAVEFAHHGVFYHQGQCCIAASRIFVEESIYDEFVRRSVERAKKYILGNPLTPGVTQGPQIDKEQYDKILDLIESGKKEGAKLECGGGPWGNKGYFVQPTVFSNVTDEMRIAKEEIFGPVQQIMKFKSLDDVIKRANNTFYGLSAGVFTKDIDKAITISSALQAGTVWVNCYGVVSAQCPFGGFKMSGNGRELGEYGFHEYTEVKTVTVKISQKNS
Sfp PPTase inh: blocks B. subtilis Sfp PPTase activity | Q9F4F7 | Biochemical Sfp PPTase activity, qHTS | Potency, µM, usual class: inhibitors | 310,000 compounds, 3.5% hits | AID 1490;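 further: the enzyme is Sfp with the accession as filed and its product quenches rhodamine fluorescence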
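Fluorescence-quenching assay with 15 nM Sfp, 5 uM rhodamine-CoA and 12.5 uM BHQ-2-labelled ybbR peptide in pH 7.6 Hepes/MgCl2 buffer. Enzyme was pre-incubated with compound for 15 min at room temperature. Rate was taken from the 30-min fluorescence change (525/598 nm).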
NPSR antag: neuropeptide S receptor (human) antagonism, cAMP; 220,000 compounds, 1% hits; AID 1461; CHO-NPSR cells, cAMP TR-FRET, antagonist mode; Potency, µM (highest dose often 38.3 µM), most hits filed as inhibitors; further: nearly all actives have a fitted effect of over 50% in size
Each line names hits and unclear results; the compound was inactive in the other large screens; ! = not confirmed by another sample. Unless noted, the call rests on the fitted dose curve; in most records, active means well fitted curve in the direction sought with a large enough effect; inconclusive means small, poorly fitted or top-dose-only effect, or another doubt; inactive means no such curve, though single readings can be large; an effect the other way counts as inactive or inconclusive.

C(=C\c1ccccc1)/CN1CCN(Cc2nc(Cc3ccccc3)no2)CC1	ALDH1A1 inh 12.6µM
CC1=C/C(=C\c2ccc3c(c2)OCO3)C(=O)S1	ALDH1A1 inh inconclusive
CC(=O)Nc1ccc(S(=O)(=O)/N=C2\C(=O)c3ccccc3C([O-])=C2n2cc[n+](-c3ccccn3)c2)cc1	FBPA coupling cs -39, ALDH1A1 inh inconclusive
Cc1c(Br)c([N+](=O)[O-])nn1CCCC(=O)Nc1sc2c(c1C(N)=O)CCC(C)C2 (stereo not drawn)	ALDH1A1 inh 25µM
COCC(C)NS(=O)(=O)c1ccc(C(=O)NC(Cc2ccccc2)c2ccccc2)cc1 (stereo not drawn)	none (no result: GoLoco inh red, KDM4E inh, ALDH1A1 inh, NPSR antag)
CCO[C@@H]1OC(C(=O)N2CCN(Cc3ccccc3)CC2)=C[C@H](c2csc3ccccc23)[C@H]1CCCO	ALDH1A1 inh inconclusive, NPSR antag inconclusive
CCN(CC)C(=O)C1=C(C)NC(=S)NC1c1cccs1 (stereo not drawn)	ALDH1A1 inh inconclusive
CC[n+]1c(/C=C2\C=C(C)CC(C)(C)C2)sc2ccccc21	KDM4E inh inconclusive, ALDH1A1 inh inconclusive, Sfp PPTase inh 11µM, NPSR antag inconclusive
CCCCCn1c(N2CCN(c3cccc(Cl)c3)CC2)nc2c1c(=O)[nH]c(=O)n2C	none
COc1c(Cl)cc(C(=O)NCc2ccco2)cc1Cl	none (no result: GoLoco inh red, KDM4E inh, ALDH1A1 inh, NPSR antag)
CN(C)CCNC(C(=O)Nc1cc(Cl)cc(Cl)c1)c1ccccc1 (stereo not drawn)	none
Cc1cccc(-c2nsc(SCC(=O)NCC3CCCO3)n2)c1 (stereo not drawn)	ALDH1A1 inh 20µM, Sfp PPTase inh inconclusive
Cc1c(Br)c([N+](=O)[O-])nn1CCCC(=O)Nc1sc2c(c1C#N)CCC2	ALDH1A1 inh 10µM, Sfp PPTase inh 22µM
COc1ccc(N=C2NC(=O)/C(=C\c3ccco3)S2)cc1	KDM4E inh inconclusive, ALDH1A1 inh inconclusive, Sfp PPTase inh inconclusive
COC(=O)CCC(=O)OC1(C)C(=O)C=C2C=C(C3CC3)N(CCc3c[nH]c4ccccc34)C=C2C1=O (stereo not drawn)	KDM4E inh inconclusive, FBPA coupling cs -40.4!
CN(C)c1ccc(/C=N/c2cc(-c3ccccc3)nn2-c2ccccc2)cc1	ALDH1A1 inh 7.9µM
Cc1ccc(C(=O)N/N=C/c2cn(Cc3ccccc3)c3ccccc23)cn1	KDM4E inh inconclusive, ALDH1A1 inh 13µM
COc1ccc(CN2CCNC(=O)C2CC(=O)NCCc2nc(C)c3c(n2)CCC3)cc1C (stereo not drawn)	none (no result: GoLoco inh red, KDM4E inh, ALDH1A1 inh, NPSR antag)
COc1ccc(S(=O)(=O)N2CCN=C2SCc2cccc(F)c2)cc1	none (no result: GoLoco inh red, KDM4E inh, FBPA coupling cs, ALDH1A1 inh, NPSR antag)
Oc1ccc(Cl)cc1C1=Nc2ccccc2N=C(c2ccco2)C1	KDM4E inh inconclusive, NPSR antag inconclusive
Cn1c(C(=O)N2CCCC(C(=O)NCCCc3ccccc3)C2)cc2sccc21 (stereo not drawn)	ALDH1A1 inh 14.1µM
CN1CCN(C(=O)C(N)Cc2ccccc2)CC1 (stereo not drawn)	none
CCc1ccc(/C=C2\Oc3c(ccc(O)c3CN3CCN(CCO)CC3)C2=O)cc1	KDM4E inh inconclusive (no result: ALDH1A1 inh)
Cc1cc2c(cc1Cl)C(c1ccc3c(c1)OCO3)CC(=O)O2 (stereo not drawn)	none (no result: KDM4E inh, NPSR antag)
CCC(=O)NC(c1cccs1)c1cc([N+](=O)[O-])c2cccnc2c1O (stereo not drawn)	KDM4E inh inconclusive, Sfp PPTase inh 7.1µM
COc1cccc(N=CC2=C(O)CCCC2=O)c1	none
CCN(CC)S(=O)(=O)c1cccc(C(=O)N/N=C/c2ccc(O)c(O)c2O)c1	KDM4E inh 7.9µM, FBPA coupling cs -41, ALDH1A1 inh 8.9µM
Cc1ccc(NC(=O)CN2C(=O)N/C(=C/c3ccc(C)s3)C2=O)cc1	Sfp PPTase inh 40µM
CCCC(=O)O[C@]1(C(=O)CCl)[C@@H](C)C[C@H]2[C@@H]3CCC4=CC(=O)C=C[C@]4(C)[C@@]3(F)C(=O)C[C@@]21C	NPSR antag 3.2µM
CCCCn1c(CN2CCN(c3cccc(Cl)c3)CC2)nc2c1c(=O)n(C)c(=O)n2C	KDM4E inh inconclusive, ALDH1A1 inh 15.8µM
C#CCCCC(=O)Nc1ccccc1	none (no result: NPSR antag)
CCOC(=O)c1ccc(Nc2nc(N)c3cc(OC)c(OC)cc3n2)cc1	Sfp PPTase inh 79µM (no result: GoLoco inh red, KDM4E inh, ALDH1A1 inh, NPSR antag)
CCNS(=O)(=O)c1ccc(CCC(=O)NCc2cccnc2)cc1	none (no result: GoLoco inh red, KDM4E inh, ALDH1A1 inh, NPSR antag)
Oc1ccc(-c2n[nH]c(=S)n2-c2ccc3c(c2)OCCO3)cc1	KDM4E inh inconclusive, ALDH1A1 inh 25.1µM, Sfp PPTase inh 79.4µM
Cc1ccc2[nH]c3ccccc3c(=O)c2c1	none (no result: GoLoco inh red, KDM4E inh, ALDH1A1 inh, NPSR antag)
Cc1nc2cnc(Oc3cccc(Cl)c3)nc2n(CCc2ccccc2)c1=O	ALDH1A1 inh 6.3µM (no result: KDM4E inh, NPSR antag)
COc1ccc(-c2c([C@H]3[C@H]4C=CC[C@@H](C)[C@@H]4C(=O)N3Cc3ccccc3)ccc3ccccc23)cc1OC	KDM4E inh inconclusive, NPSR antag 6.3µM (no result: ALDH1A1 inh)
CCn1c(C)c(C(C)=O)c(N2CCN(c3ccccc3)CC2)nc1=S	KDM4E inh inconclusive, ALDH1A1 inh 11µM, Sfp PPTase inh 56µM
O=C(COC(=O)c1ccc(=O)n(Cc2ccccc2)n1)Nc1ccc2c(c1)OCCO2	ALDH1A1 inh 8.9µM
Oc1ccccc1/C=N/NC(=S)NC1CC2C=CC1C2 (stereo not drawn)	KDM4E inh 25.1µM, ALDH1A1 inh 25.1µM
O=C(COc1ccccc1)N1CCN(c2ncccn2)CC1	KDM4E inh inconclusive
CC1CCC(NCCNC(=O)c2ccco2)CC1 (stereo not drawn)	none (no result: GoLoco inh red, KDM4E inh, ALDH1A1 inh, NPSR antag)
CNS(=O)(=O)c1ccc(NC(=O)c2cncc(Br)c2)cc1	none
Cc1ccc(-c2csc(N3CCN(S(=O)(=O)c4ccc5c(c4)NC(=O)CO5)CC3)n2)cc1	none (no result: GoLoco inh red, KDM4E inh, ALDH1A1 inh, NPSR antag)
O=C(O)C1(c2ccccc2)CCN(S(=O)(=O)c2ccc(F)c(F)c2)CC1	none (no result: GoLoco inh red, KDM4E inh, ALDH1A1 inh, NPSR antag)
CCS(=O)(=O)N1N=C(c2cccc(NS(C)(=O)=O)c2)CC1c1ccc(C)cc1 (stereo not drawn)	ALDH1A1 inh 20µM
CCOC(=O)CN(Cc1sccc1C)C(=O)Nc1ccc(OCC)cc1	none
Cc1cc(NC(=O)C2CCCCC2C(=O)O)ccc1NC(=O)c1ccccc1 (stereo not drawn)	none (no result: GoLoco inh red, KDM4E inh, FBPA coupling cs, ALDH1A1 inh, NPSR antag)
COc1cccc2c1C(=O)c1c(O)c3c(c(O)c1C2=O)C[C@](O)(C(C)=O)C[C@H]3O[C@@H]1C[C@H](N)[C@H](O)[C@H](C)O1	GoLoco inh red 3.2µM (no result: NPSR antag)
COCCNC(=O)Nc1ccc2c(c1)N(C)C(=O)CS2	ALDH1A1 inh 22µM
COc1ccc(NS(=O)(=O)c2cccc(C(=O)N/N=C/c3ccc4c(c3)OCCO4)c2)cc1	Sfp PPTase inh 16µM
NC1=C(O)C(=O)C(c2ccccc2)O1 (stereo not drawn)	KDM4E inh 15.8µM (no result: ALDH1A1 inh)
Cc1ccc2c(CC(=O)NCc3ccc4c(c3)OCO4)coc2c1	ALDH1A1 inh 4.5µM
Nc1ccc(Sc2ccc([N+](=O)[O-])cc2)cc1	none

Assay outcomes from PubChem.
